Results filed as inconclusive are left out. The source made the active and inactive calls. Calls come from the whole dose curve; as a rule, active = well fitted curve in the direction sought with a large enough effect; inconclusive = small, poorly fitted or top-dose-only effect, or another doubt; inactive = no such curve, though single readings can be large; an effect the other way counts as inactive or inconclusive.
How the values were obtained:
[1] = qHTS of pediatric cancer cell lines to identify multiple opportunities for drug repurposing: Primary screen for NB-EBc1 cells (AID 1347095);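 note: plate controls were DMSO neutral control for no effect and bortezomib for full effect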
In short: (§1)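 500-1,000 cells/well; 5 h pre-incubation 37 °C/5% CO2; compound pinned; 48 h; CellTiter-Glo, 15 min RT; luminescence. MIPE 11-pt from 0.78 nM, NPC 8-pt from 0.59 nM final. Bortezomib 2.3 µM final as positive control.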

[2] = qHTS of pediatric cancer cell lines to identify multiple opportunities for drug repurposing: Primary screen for U-2 OS cells (AID 1347096);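 note: plate controls were DMSO wells for no effect and bortezomib positive control wells for full effect; nearly all actives have a fitted effect of over 50% in size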
In short: (§2)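 Cells (500-1,000/well) rested 5 h, then received compounds for 48 h; metabolically active cells were measured by CellTiter-Glo luminescence. Final concentrations spanned up to 46 µM (MIPE, 11-point) or 0.59 nM-46 µM (NPC, 8-point) in primary screens, 11-point in follow-ups.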

[3] = qHTS of pediatric cancer cell lines to identify multiple opportunities for drug repurposing: Primary screen for Saos-2 cells (AID 1347097); note: % is set by controls: 0 for no effect and ±100 for the full control effect; nearly all actives have a fitted effect of over 40% in size
In short: as §1

[4] = qHTS of pediatric cancer cell lines to identify multiple opportunities for drug repurposing: Primary screen for SK-N-SH cells (AID 1347098);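 note: DMSO served as neutral control and bortezomib at 2.3 µM as positive control; % is set by controls: 0 for no effect and ±100 for the full control effect; nearly all actives have a fitted effect of over 65% in size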
In short: as §2

[5] = qHTS of pediatric cancer cell lines to identify multiple opportunities for drug repurposing: Primary screen for LAN-5 cells (AID 1347100);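 note: plate controls were DMSO neutral control for no effect and bortezomib positive control for full effect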
In short: as §2

[6] = qHTS of pediatric cancer cell lines to identify multiple opportunities for drug repurposing: Primary screen for BT-12 cells (AID 1347101);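 note: plate controls were DMSO for no effect and bortezomib positive control for full effect; nearly all actives have a fitted effect of over 25% in size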
In short: as §2

[7] = qHTS of pediatric cancer cell lines to identify multiple opportunities for drug repurposing: Primary screen for Rh18 cells (AID 1347102); note: % is set by controls: 0 for no effect and ±100 for the full control effect; nearly all actives have a fitted effect of over 65% in size
In short: as §2

[8] = qHTS of pediatric cancer cell lines to identify multiple opportunities for drug repurposing: Primary screen for OHS-50 cells (AID 1347103);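 note: plate controls were DMSO neutral control for no effect and bortezomib positive control for full effect; nearly all actives have a fitted effect of over 40% in size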
In short: as §2

[9] = qHTS of pediatric cancer cell lines to identify multiple opportunities for drug repurposing: Primary screen for RD cells (AID 1347104);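 note: plate controls were DMSO for no effect and bortezomib for full effect; nearly all actives have a fitted effect of over 55% in size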
In short: as §1

[10] = qHTS of pediatric cancer cell lines to identify multiple opportunities for drug repurposing: Primary screen for NB1643 cells (AID 1347099);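 note: plate controls were DMSO neutral control for no effect and bortezomib positive control for full effect; nearly all actives have a fitted effect of over 50% in size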
In short: as §1

CC(=O)Nc1ccc(C(=O)O)cc1
inactive: outcome [1] | outcome [2] | outcome [3] | outcome [4] | outcome [5] | outcome [6] | outcome [7] | outcome [8]

C[C@@H](N)C(=O)O
inactive: outcome [1] | outcome [2] | outcome [3] | outcome [4] | outcome [5] | outcome [6] | outcome [7] | outcome [8] | outcome [9]

CN1CCN(C(=O)C2CCCCC2)CC1
inactive: outcome [1] | outcome [2] | outcome [3] | outcome [4] | outcome [5] | outcome [6] | outcome [7] | outcome [8] | outcome [9]

Cc1ccc(S(=O)(=O)NC(=O)NC2CCCCC2)cc1
inactive: outcome [1] | outcome [2] | outcome [3] | outcome [4] | outcome [5] | outcome [6] | outcome [7] | outcome [8]

C=CCOc1ccccc1OCC(O)CNC(C)C (centres undefined)
inactive: outcome [1] | outcome [2] | outcome [3] | outcome [4] | outcome [5] | outcome [6] | outcome [7] | outcome [8] | outcome [9]

O=C(O)Cn1c(C(=O)Nc2nc(-c3ccccc3Cl)cs2)cc2ccccc21
inactive: outcome [1] | outcome [2] | outcome [3] | outcome [4] | outcome [5] | outcome [6] | outcome [7] | outcome [8] | outcome [9]

CC1CCN(CCCC(=O)c2ccc(F)cc2)CC1
inactive: outcome [1] | outcome [2] | outcome [4] | Potency [10] | outcome [5] | outcome [6] | outcome [7] | outcome [8] | outcome [9]

CCCCCC(N)=O
inactive: outcome [1] | outcome [2] | outcome [4] | Potency [10] | outcome [5] | outcome [6] | outcome [7] | outcome [8]

Cc1cc(=O)[nH]c(=S)[nH]1
inactive: outcome [1] | outcome [2] | outcome [4] | Potency [10] | outcome [5] | outcome [6] | outcome [7] | outcome [8] | outcome [9]

OCCN1C[C@H](O)[C@@H](O)[C@H](O)[C@H]1CO
inactive: outcome [1] | outcome [2] | outcome [4] | Potency [10] | outcome [5] | outcome [6] | outcome [7] | outcome [8]

CC(C)c1cc2c(cc1S(=O)(=O)O)[C@@]1(C)CCC[C@@](C)(C(=O)O)[C@@H]1CC2
inactive: outcome [1] | outcome [2] | outcome [3] | Potency [10] | outcome [6] | outcome [7] | outcome [8] | outcome [9]

O=C(NCCCN1CCOCC1)c1ccc(Cl)cc1
inactive: outcome [1] | outcome [2] | outcome [4] | Potency [10] | outcome [5] | outcome [6] | outcome [7] | outcome [8] | outcome [9]

CCCCCCCCCCOc1cc2c(=O)c(C(=O)OCC)c[nH]c2cc1OCC
inactive: activity change, negative = cytotoxic [1] 9.4% [at 4.84 µM] | activity change, negative = cytotoxic [2] 0.999% [at 4.84 µM] | activity change, negative = cytotoxic [4] 2.61% [at 6 µM] | activity change, negative = cytotoxic [10] 5.42% [at 4.84 µM] | activity change, negative = cytotoxic [5] 22.4% [at 4.84 µM] | activity change, negative = cytotoxic [6] 6.24% [at 6.03 µM] | activity change, negative = cytotoxic [7] 5.32% [at 4.84 µM] | activity change, negative = cytotoxic [8] -4.02% [at 6.18 µM] | activity change, negative = cytotoxic [9] 5.98% [at 4.84 µM]

CCOc1cc(NC(C)=O)ccc1C(=O)OC
inactive: outcome [1] | outcome [2] | outcome [4] | Potency [10] | outcome [5] | outcome [6] | outcome [7] | outcome [8] | outcome [9]

COc1ccc(O)cc1
inactive: outcome [1] | outcome [2] | outcome [4] | Potency [10] | outcome [5] | outcome [6] | outcome [7] | outcome [8] | outcome [9]

Cc1cccc(Nc2ccccc2C(=O)O)c1C
inactive: outcome [1] | outcome [2] | outcome [4] | Potency [10] | outcome [5] | outcome [6] | outcome [7] | outcome [8] | outcome [9]

O=C1CC[C@@H](C(=O)O)N1
inactive: outcome [1] | outcome [2] | outcome [4] | Potency [10] | outcome [5] | outcome [6] | outcome [7] | outcome [8] | outcome [9]

Nc1ccncc1N
inactive: outcome [1] | outcome [2] | outcome [4] | Potency [10] | outcome [5] | outcome [6] | outcome [7] | outcome [8] | outcome [9]

COc1cc(O)cc(O)c1
inactive: outcome [1] | outcome [2] | outcome [3] | Potency [10] | outcome [5] | outcome [6] | outcome [7] | outcome [8] | outcome [9]

COC(=O)N/N=C/c1c[n+]([O-])c2ccccc2[n+]1[O-]
inactive: outcome [1] | outcome [2] | outcome [3] | Potency [10] | outcome [5] | outcome [6] | outcome [7] | outcome [8] | outcome [9]

CN1C(C)(C)CCCC1(C)C
inactive: outcome [1] | outcome [2] | outcome [3] | Potency [10] | outcome [6] | outcome [7] | outcome [8]

NS(=O)(=O)c1ccc(NC(=O)CCC(=O)O)cc1
inactive: outcome [1] | outcome [2] | outcome [4] | Potency [10] | outcome [5] | outcome [6] | outcome [7] | outcome [8] | outcome [9]

C[N+](C)(C)CC(O)CC(=O)[O-] (centres undefined)
inactive: outcome [1] | outcome [2] | outcome [4] | Potency [10] | outcome [5] | outcome [6] | outcome [7] | outcome [8] | outcome [9]

CCOC(=O)c1cccnc1
inactive: outcome [1] | outcome [2] | outcome [4] | Potency [10] | outcome [5] | outcome [6] | outcome [7] | outcome [8] | outcome [9]
